Compounds with a hit are over-represented: about 4.6% of the library has one in this group of screens.
tim23-1 inh – growth inhibitors of tim23-1 mutant yeast, primary screen, luminescence, uHTS. S. cerevisiae tim23-1 growth, BacTiter-Glo luminescence, 24 h. inhibition, % at 20 µM. actives 1.3% (n = 330,000). AID 463212, 2010;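 active = growth inhibition of the mutant yeast at or above 50%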;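 also: temperature-sensitive mutant grown at 25 °C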
NLRP3 yeast inh – NALP3 inflammasome inhibitors in reconstituted yeast, primary screen, luminescence, uHTS; actives 0.39% (n = 330,000); Yeast reconstituted NLRP3/ASC/caspase-1, beta-gal luminescence, 24 h; inhibition, % at 10 µM; AID 2825, 2010;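 active = inhibition of 50% or more; inactive = inhibition below 50%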
TIM10 inh – growth inhibitors of isogenic TIM10 control yeast, primary screen, counter-screen for tim10-1 yeast inhibitor project, luminescence, uHTS; S. cerevisiae TIM10 strain growth, BacTiter-Glo luminescence, 24 h; AID 463195, 2010; inhibition, % at 10 µM; actives 1.4% (n = 330,000);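 active = inhibition of 40% or more at the single tested concentration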;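 also: wild-type TIM10 isogenic control strain grown at permissive 25 °C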
tim10-1 inh – growth inhibitors of tim10-1 mutant yeast, primary screen, luminescence, uHTS | S. cerevisiae tim10-1 ts strain growth, BacTiter-Glo, 24 h | actives 2.2% (n = 330,000) | inhibition, % at 20 µM | AID 463190, 2010;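 active = inhibition of at least 40%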;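 also: mutant grown at 25 °C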
SKKanGAS inh – S. pyogenes SKKanGAS growth inhibitors in kanamycin, primary screen, streptokinase expression inhibitor project, SKKanGAS strain, BacTiter-Glo luminescence; 6 h; actives 1.3% (n = 300,000); inhibition, % at 7.5 µM;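 active = mean replicate score, as percent of positive control median, at least 50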;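 also: strain carries kanamycin resistance gene driven by streptokinase promoter and grows in 40 µg/ml kanamycin; loss of luminescence reflects streptokinase promoter inhibition or plain growth inhibition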
tim23-1 confirm – tim23-1 mutant yeast growth inhibitors, confirmation, luminescence, single concentration; shares compounds with tim23-1 inh; S. cerevisiae tim23-1 growth, BacTiter-Glo luminescence, 24 h; inhibition, % at 20 µM; actives 83% (n = 4,400);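 active = inhibition above about 39% in either of two replicate wells at 20 µM, limit read from the data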;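 also: temperature-sensitive tim23-1 mutant grown at 25 °C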
Hits are given with their value; 0 = inactive; - = not tested or not shown.

SMILES | tim23-1 inh | NLRP3 yeast inh | TIM10 inh | tim10-1 inh | SKKanGAS inh | tim23-1 confirm
O=C(/C=C/c1ccccc1)NCCc1c[nH]c2ccccc12 | 59.3 | 0 | 0 | 0 | 0 | 59.6
COc1cccc(/C(C)=N/Nc2ccc(S(=O)(=O)N3CCCCC3)cn2)c1 | 51 | 0 | 0 | 0 | - | 44
CCOC(=O)c1csc(NC(=O)CSc2nnnn2-c2ccc(OC)cc2)n1 | 0 | 0 | 0 | 0 | 0 | -
COC(=O)C1CCCN1C(=O)C12CC3CC(CC(C3)C1)C2 (centres undefined) | 0 | 0 | 0 | 0 | 0 | -
COC(=O)[C@H]1C[C@H](C(=O)O)[C@@H](C)C1(C)C | 0 | 0 | 0 | 0 | - | -
CCOC(=O)c1c(CN(C)C)n(C)c2c(O)c(N=NC(N)=O)c3ccc(Br)cc3c12 | 54 | 0 | 0 | 0 | 0 | 0
COc1ccc(CCNC(=O)c2cc(-c3cc(Cl)cc(Cl)c3)oc2C)cc1 | 0 | 0 | 0 | 0 | 0 | -
Cc1nc(-c2cnn(-c3ccccc3)c2)c2cc(C)oc2n1 | 51 | 0 | 0 | 0 | 0 | 45
Cc1ccc(-c2ccc(/C=C3\C(=O)ON=C3c3ccccc3)o2)c([N+](=O)[O-])c1 | 70 | 0 | 0 | 0 | 0 | 67
O=C1C(=O)N(c2nccs2)C(c2ccccc2F)/C1=C(\O)c1ccc2c(c1)OCCO2 (centres undefined) | 0 | 0 | 0 | 0 | 0 | -
CC(=O)C[C@@H](O)CC(=O)[C@@H]1OC(=O)[C@H](C)C/C=C\Cc2ccccc21 | 0 | 0 | 0 | 0 | - | -
N#Cc1c(SCC(=O)Nc2nncs2)sc2c(O)cc(=O)[nH]c12 | 0 | 0 | 0 | 0 | 0 | -
CCCCC1CCC(C(=O)Nc2ccc(N3CCOCC3)cc2N2CCOCC2)CC1 (centres undefined) | 0 | 0 | 0 | 0 | - | -
CC(=O)c1ccc(NC(=O)CN2C(=O)COc3ccc(S(=O)(=O)N4CCCC4)cc32)cc1 | 0 | 0 | 0 | 0 | 0 | -
Cc1ccc(S(=O)(=O)N2CCOCC2)cc1NC(=O)COC(=O)CNC(=O)c1ccc(Cl)cc1Cl | 0 | 0 | 0 | 0 | 0 | -
CS(=O)(=O)N1CCC(C(=O)Nc2cccc([N+](=O)[O-])c2)CC1 | 0 | 0 | 0 | 0 | 0 | -
Cc1cccn2c(=O)c(/C=C(\C#N)C(=O)NCc3ccco3)c(N3CCCCCC3)nc12 | 53 | 0 | 0 | 0 | 0 | 48
O=C(COC(=O)CC1CCCC1)Nc1ccc(Cl)cn1 | 59.5 | 0 | 0 | 0 | - | 55.4
CCN(CC)c1ccc2c(C)c(Cl)c(=O)oc2c1 | 50 | 0 | 0 | 0 | 0 | 53
C=CCNC(=O)c1ccc2c3n(nc2c1)-c1ccc(Cl)cc1CO3 | 59.0 | 0 | 0 | 0 | 0 | 49.6
Oc1cccc(/C=N/Nc2cccc3cccnc23)c1 | 53 | 0 | 0 | 0 | 0 | 63
Cc1cccc(-n2cc(-c3ccccc3)c3c(=O)[nH]cnc32)c1 | 54.1 | 0 | 0 | 0 | 0 | 47.5
O=C(COc1ccc(Cl)cc1Cl)NC(=O)NC1CCCC1 | 0 | 0 | 0 | 0 | - | -
CSc1nc2nccc(-c3ccc(Oc4ccccc4)cc3)n2n1 | 0 | 0 | 0 | 0 | - | -
CCC(C)n1cnc2c(c1=O)c1nc3ccccc3nc1n2Cc1ccc(OC)cc1 (centres undefined) | 53 | 0 | 0 | 0 | 0 | 52
SMILES | tim23-1 inh | NLRP3 yeast inh | TIM10 inh | tim10-1 inh | SKKanGAS inh | tim23-1 confirm
Oc1ccc2ccccc2c1/C=N/c1nccs1 | 57.3 | 0 | 0 | 0 | 0 | 59.8
C/C(=N\Nc1nc(C)cc(-c2ccccc2)n1)c1ccc(O)cc1 | 50 | 0 | 0 | 0 | 0 | 49
COc1ccc(C(=O)O/N=C(/C)c2cccs2)cc1 | 0 | 0 | 0 | 0 | 0 | -
COc1ccc(-c2csc(NS(=O)(=O)c3ccc([N+](=O)[O-])cc3)n2)cc1 | 84 | 0 | 0 | 0 | 0 | 0
OCC[C@H]1C[C@@H](O)[C@H](O)[C@]2(OCCc3ccccc32)O1 | 0 | 0 | 0 | 0 | - | -
CCNc1nc(NC(C)C)nc(NS(=O)(=O)c2ccc(C)cc2)n1 | 0 | 0 | 0 | 0 | 0 | -
COc1cc(/C=C/C(=O)O)cc(S(=O)(=O)Nc2ccc3c(c2)CCC3)c1OC | 0 | 0 | 0 | 0 | 0 | -
Cn1c(C=O)c(C#Cc2ccccc2)c2ccccc21 | 58 | 0 | 0 | 0 | - | 63
Cc1ccc(C(=O)O/N=C(\N)c2ccccn2)c(Cl)c1 | 51.2 | 0 | 0 | 0 | 0 | 53.9
CCCCC1NC(=S)N(C2CCCCC2)C1=O (centres undefined) | 58 | 0 | 0 | 0 | 0 | 0
O=C1CN(C(=O)N[C@@H](Cc2ccccc2)C(=O)N[C@H](C(=O)O)c2ccccc2)c2ccccc2N1 | 0 | 0 | 0 | 0 | 0 | -
COc1ccc(C(C[N+](=O)[O-])c2c(C)[nH]n(-c3ccccc3)c2=O)cc1 (centres undefined) | 76 | 0 | 0 | 0 | 0 | 67

Compound activity: PubChem BioAssay, several laboratories
